Several values for one entry are separate records, joined by “and”; a condition that tells them apart may be missing. Equal values may be shown once. Results filed as inconclusive are left out. Activity calls are given as the source filed them. Rule for the calls: active = hit-call score of the fitted dose curve at least 0.9, where 1 is the maximum; inconclusive = response in the unintended direction; inactive = score below 0.9.
Tests used:
[1] = TOX21_p53_BLA_p2_viability: Viability Assessment in the Tox21 HCT-116 p53 Agonism Beta-lactamase Assay, Phase 2 (AID 2283591);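 note: compound exposure lasted 16 h at 37 °C; actives lower the ATP signal meaning cytotoxicity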
How it was run: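 Cytotoxicity readout: CellTiter-Glo ATP luminescence, 30 min at room temperature, after the beta-lactamase read. Cells were HCT116 exposed 16 h at 37C to compounds pin-transferred at 217-fold dilution from DMSO stocks.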

[2] = target: Cellular tumor antigen p53 (Homo sapiens) (UniProt P04637); assay: TOX21_p53_BLA_p2_ratio: Tox21 HCT-116 p53 Agonism Beta-lactamase Assay, Ratio, Phase 2 (AID 2283592)
How it was run: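 Gain-of-signal p53 agonism was scored from the beta-lactamase FRET ratio (460/530 nm, 405 nm excitation) in HCT116 cells treated 16 h at 37C, 5% CO2, with DMSO serving as negative control and baseline.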

[3] = target: Cellular tumor antigen p53 (Homo sapiens) (UniProt P04637); assay: TOX21_p53_BLA_p3_ratio: Tox21 HCT-116 p53 Agonism Beta-lactamase Assay, Ratio, Phase 3 (AID 2283596)
How it was run: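 HCT116 p53-bla cells (4000/well) given compound in DMSO (217-fold dilution) after 5 h, incubated 16 h at 37C. CCF4-AM substrate 2 h at room temperature; 460/530 nm emission ratio, gain fitted against DMSO.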

[4] = TOX21_p53_BLA_p4_viability: Viability Assessment in the Tox21 HCT-116 p53 Agonism Beta-lactamase Assay, Phase 4 (AID 2283597);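 note: hits lower the luminescence signal meaning cytotoxicity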
How it was run: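 Following a 16 h exposure at 37C, the treated HCT116 wells were first read for the FRET ratio. They were then lysed with CellTiter-Glo, and ATP luminescence was recorded after 30 min at room temperature.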

[5] = target: Cellular tumor antigen p53 (Homo sapiens) (UniProt P04637); assay: TOX21_p53_BLA_p5_ratio: Tox21 HCT-116 p53 Agonism Beta-lactamase Assay, Ratio, Phase 5 (AID 2283599)
How it was run: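 Beta-lactamase reporter ratio (blue 460 nm over green 530 nm, 405 nm excitation) after 2 h CCF4-AM loading, in HCT-116 cells exposed 16 h at 37 C to compounds pinned at 217-fold dilution. Increases relative to DMSO baseline scored.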

[6] = target: Cellular tumor antigen p53 (Homo sapiens) (UniProt P04637); assay: TOX21_p53_BLA_p4_ratio: Tox21 HCT-116 p53 Agonism Beta-lactamase Assay, Ratio, Phase 4 (AID 2283601)
How it was run: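 Signal is the blue/green (460nm/530nm) ratio of cleaved versus uncleaved CCF4-AM substrate, read after 2 h substrate loading. Cells were HCT116 carrying the p53-responsive beta-lactamase reporter, dosed 16 h at 37C, 5% CO2; CellTiter-Glo measured in parallel.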

[7] = TOX21_p53_BLA_p5_viability: Viability Assessment in the Tox21 HCT-116 p53 Agonism Beta-lactamase Assay, Phase 5 (AID 2283600)
How it was run: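 After the 460/530 nm beta-lactamase measurement, the wells received an ATP-detection luciferase reagent; signal was read 30 min later at RT. Compound treatment lasted 16 h on cells pre-incubated 5 h post-seeding.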

[8] = target: Thyroid hormone receptor alpha (Rattus norvegicus) + Thyroid hormone receptor beta (Rattus norvegicus) (UniProt P18113+P63059); assay: TOX21_TR_LUC_GH3_Antagonist_Followup: Tox21 GH3 Thyroid Hormone Receptor Antagonism Luciferase Follow-Up Assay (AID 2283942)
How it was run: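 Confirmatory qHTS, antagonist mode: T3 (1.0 nM final) + test cpd, 15 conc, 92 uM–5nM final, GH3 rat pituitary line, 24 h, 37C. Luc reporter, RLU vs DMSO.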

THRA (gene 7067) = THRA (gene 7067) (UniProt P10827); assay: TOX21_TRA_COA_Antagonist_Followup_ratio: Tox21 Thyroid Hormone Receptor alpha Antagonism through Coactivator Recruitment Follow-Up Assay, Ratio (AID 2283953)
How it was run: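 520:495 nm emission ratio (excitation 340 nm) reports fluorescein-SRC-2 peptide recruitment to GST-TRα LBD by TR-FRET with Tb anti-GST antibody. Values were normalized to DMSO (0%) and T3 control wells (100%); loss of signal indicated antagonism.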

[9] = TOX21_TRB_BLA_Antagonist_Followup_viability: Viability Assessment in the Tox21 Thyroid Hormone Receptor beta Antagonism Beta-lactamase (BLA) Follow-Up Assay (AID 2283961)
How it was run: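 ATP-based CellTiter-Glo luminescence (30 min, room temperature) run in the same wells as the TRβ-bla readout. Cells: GeneBLAzer HEK293T expressing GAL4-TRβ LBD, exposed 18 h at 37C to compounds at 11 concentrations in triplicate, stripped-serum medium.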

THRB (gene 7068) = THRB (gene 7068) (UniProt P10828); assay: TOX21_TRB_COA_Antagonist_Followup_ratio: Tox21 Thyroid Hormone Receptor beta Antagonism through Coactivator Recruitment Follow-Up Assay, Ratio (AID 2283967)
How it was run: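 Test compound was incubated with 5.0 nM GST-TRβ LBD in 0.10% BSA. Then 200 nM fluorescein-SRC-2 peptide and 2 nM terbium anti-GST antibody were added. TR-FRET (520:495 nm) was measured and normalized to DMSO and T3 controls.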

[10] = target: Retinoic acid receptor RXR-alpha (Homo sapiens) (UniProt P19793); assay: TOX21_TR_RXR_BLA_Antagonist_Followup_ratio: Tox21 Thyroid Hormone Receptor beta Retinoid X Receptor alpha (RXRa) Antagonism Beta-lactamase (BLA) Follow-Up Assay, Ratio (AID 2283972)
How it was run: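 After 5 h attachment at 37C, HEK293T RXRa-bla cells (2,500/well, 2% charcoal-stripped FBS, no phenol red) received compounds at 11 concentrations in triplicate for 16 h. Beta-lactamase read as 460:530 nm ratio after 2 h RT substrate loading.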

Measured: AC50

Cellular tumor antigen p53 (Homo sapiens), sequence (P04637 whole entry, looked up): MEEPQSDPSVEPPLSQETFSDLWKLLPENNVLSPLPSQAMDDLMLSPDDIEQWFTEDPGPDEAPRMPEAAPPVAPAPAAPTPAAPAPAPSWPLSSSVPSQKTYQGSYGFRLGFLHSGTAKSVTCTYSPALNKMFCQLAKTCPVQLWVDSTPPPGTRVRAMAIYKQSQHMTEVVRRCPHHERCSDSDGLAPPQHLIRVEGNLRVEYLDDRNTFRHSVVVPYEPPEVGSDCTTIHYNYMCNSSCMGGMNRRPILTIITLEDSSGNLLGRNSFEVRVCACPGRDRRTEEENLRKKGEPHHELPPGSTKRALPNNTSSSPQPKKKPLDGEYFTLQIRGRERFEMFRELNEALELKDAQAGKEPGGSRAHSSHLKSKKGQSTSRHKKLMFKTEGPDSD
THRA (gene 7067), sequence (P10827 whole entry, looked up, the tested form may be a part): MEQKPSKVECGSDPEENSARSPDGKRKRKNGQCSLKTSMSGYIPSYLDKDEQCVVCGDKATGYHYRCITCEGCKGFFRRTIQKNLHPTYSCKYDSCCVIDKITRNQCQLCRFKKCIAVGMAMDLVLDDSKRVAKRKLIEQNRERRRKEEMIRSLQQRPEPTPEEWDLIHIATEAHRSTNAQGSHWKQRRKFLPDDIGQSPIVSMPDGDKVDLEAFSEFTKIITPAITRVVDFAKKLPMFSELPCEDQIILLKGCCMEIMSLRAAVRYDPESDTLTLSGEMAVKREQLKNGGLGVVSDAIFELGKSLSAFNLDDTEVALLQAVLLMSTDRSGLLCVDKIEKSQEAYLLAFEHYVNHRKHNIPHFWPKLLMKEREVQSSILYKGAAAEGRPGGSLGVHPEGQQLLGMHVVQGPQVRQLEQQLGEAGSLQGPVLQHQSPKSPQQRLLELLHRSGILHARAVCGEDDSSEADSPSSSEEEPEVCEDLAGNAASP
Retinoic acid receptor RXR-alpha (Homo sapiens), sequence (P19793 whole entry, looked up): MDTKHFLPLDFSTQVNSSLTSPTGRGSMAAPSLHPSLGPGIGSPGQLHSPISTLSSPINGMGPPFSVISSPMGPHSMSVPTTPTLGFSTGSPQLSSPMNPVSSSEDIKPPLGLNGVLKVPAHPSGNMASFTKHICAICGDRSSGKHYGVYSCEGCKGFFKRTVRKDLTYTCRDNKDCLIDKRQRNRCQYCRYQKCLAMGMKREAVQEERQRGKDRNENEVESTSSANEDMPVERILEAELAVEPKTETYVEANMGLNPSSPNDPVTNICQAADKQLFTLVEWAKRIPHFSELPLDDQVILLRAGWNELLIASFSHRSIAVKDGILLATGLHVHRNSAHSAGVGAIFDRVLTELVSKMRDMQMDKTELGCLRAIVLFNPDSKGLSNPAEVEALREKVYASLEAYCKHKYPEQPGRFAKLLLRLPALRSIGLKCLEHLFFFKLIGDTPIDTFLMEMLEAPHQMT
THRB (gene 7068), sequence (P10828 whole entry, looked up, the tested form may be a part): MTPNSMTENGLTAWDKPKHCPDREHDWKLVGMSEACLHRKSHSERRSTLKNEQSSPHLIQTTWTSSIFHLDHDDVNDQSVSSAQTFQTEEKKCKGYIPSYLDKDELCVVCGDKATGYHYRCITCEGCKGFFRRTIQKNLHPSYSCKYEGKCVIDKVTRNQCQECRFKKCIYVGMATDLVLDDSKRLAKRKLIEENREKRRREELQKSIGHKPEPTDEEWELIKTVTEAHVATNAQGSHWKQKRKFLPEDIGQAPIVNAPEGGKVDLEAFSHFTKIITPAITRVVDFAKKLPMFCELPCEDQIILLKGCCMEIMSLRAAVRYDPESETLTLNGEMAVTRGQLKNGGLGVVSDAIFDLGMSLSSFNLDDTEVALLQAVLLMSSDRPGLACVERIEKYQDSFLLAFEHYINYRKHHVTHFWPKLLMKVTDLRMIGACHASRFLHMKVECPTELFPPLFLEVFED

Cc1cccc(C)c1NC(=O)C(C)N (stereo not given)
inactive: [1] | [2] | [3] | [4] | [5] | [6]

NCC(O)CC(=O)O (stereo not given)
inactive: [1] | [2] | [3] | [4] | [5] | [6]

Nc1c2ccccc2nc2ccccc12
inactive: [1] | [4] | [7] | THRA (gene 7067) | [9] | THRB (gene 7068) | [10]
active: [2] 2.18 µM and 2.99 µM | [3] 5.09 µM and 6.02 µM | [5] 3.58 µM and 3.94 µM | [6] 2.28 µM and 5.34 µM | [8] 6.25 µM

CC(NNC(=O)c1ccccc1)c1ccccc1 (stereo not given)
inactive: [1] | [2] | [3] | [4] | [5] | [6]

Source: PubChem BioAssay (EPA / NIEHS)
